Several values for one entry are separate records, joined by “and”; a condition that tells them apart may be missing. Identical values can stand only once. Inconclusive results are not listed. Some compounds were tested as several samples or in several runs, with calls that do not always agree. Activity calls are given as the source filed them. Calls follow the shape of the dose curve; as a rule, active = well fitted curve in the direction sought with a large enough effect in the repeat runs; inconclusive = weak or mixed curves; inactive = no such curve, though single readings can be large; an effect the other way counts as inactive or inconclusive.

The values below come from PubChem BioAssay (Tox21).

Assay [1] can be described thus: qHTS RealTime-Glo MT Cell Viability Assay in HepG2 cells - 24 hour (AID 1224867). Also: nearly all actives have a fitted effect of over 50% in size. An outline of the steps: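 HepG2 cells were seeded at 600 cells/well together with NanoLuc luciferase and a cell-permeant prosubstrate, preincubated 5 h at 37 C/5% CO2, then pin-dosed with compounds in DMSO. Nonlytic luminescence from viable cells was read at each time point.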
Assay [2] is described as follows: qHTS RealTime-Glo MT Cell Viability Assay in HEK293 cells - 32 hour (AID 1224868). Also: top concentration of the series differs between compounds; nearly all actives have a fitted effect of over 50% in size. An outline of the steps:
(§1)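 HEK293 cells were seeded at 600 cells/well together with NanoLuc luciferase and cell-permeant prosubstrate, preincubated 5 h at 37 C/5% CO2, then given compound in DMSO by pintool. Luminescence from viable-cell prosubstrate reduction was read repeatedly over 40 h.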

Assay [3] is described as follows: A CellTox Green Cytotoxicity Assay to monitor cytotoxicity in HEK293 cells - 0 hour (AID 1224869). Also: nearly all actives have a fitted effect of over 50% in size. The method, boiled down:
(§2)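 Real-time, in one plate: 600 HEK293 cells/well with dead-cell DNA dye, pinned compound after 5 h, 37 C incubation over 40 h; viable cells give no appreciable fluorescence.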

A short description of assay [4]: qHTS RealTime-Glo MT Cell Viability Assay in HepG2 cells - 40 hour (AID 1224870). Also: nearly all actives have a fitted effect of over 50% in size. The method, boiled down: (§3)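 HepG2 cells mixed with RealTime-Glo MT reagents (NanoLuc plus cell-permeant prosubstrate) were seeded at 600 cells/well, incubated 5 h at 37 C/5% CO2, then pinned with compounds in DMSO; nonlytic luminescence tracked viability during 40 h treatment.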
Background: In qHTS, concentration-response curves come from the screen itself.

Assay [5] is described as follows: A CellTox Green Cytotoxicity Assay to monitor cytotoxicity in HEK293 cells - 40 hour (AID 1224871). Also: nearly all actives have a fitted effect of over 45% in size. Also: potency is read from the fitted curve at half-maximal effect. An outline of the steps: as §2
The nature of assay [6]: qHTS RealTime-Glo MT Cell Viability Assay in HEK293 cells - 16 hour (AID 1224872). The method, boiled down:
as §1

Assay [7] is described as follows: qHTS RealTime-Glo MT Cell Viability Assay in HepG2 cells - 8 hour (AID 1224873). Also: nearly all actives have a fitted effect of over 55% in size. An outline of the steps: as §3
Assay [8] in a line: qHTS RealTime-Glo MT Cell Viability Assay in HEK293 cells - 40 hour (AID 1224874). Also: nearly all actives have a fitted effect of over 50% in size. Conditions: RealTime-Glo luminescence; max response: stronger effect = lower value. The method, boiled down: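 Kinetic, non-lysing viability readout. Seed HEK293 (600/well) with reagent, incubate 5 h at 37 C/5% CO2, pin 23 nL compound in DMSO, incubate at 37 C, read luminescence at 0, 8, 16, 24, 32, 40 h.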
% is scaled to controls: 0 for no effect and ±100 for the full control effect.

In the case of `C=C(C)C(=O)OCCOCCOCCOC(=O)C(=C)C`, the compound was classed as inactive in assay [1], in assay [3], in assay [4] and in assay [7]. In addition, the Potency entry in assay [2], in assay [5] and in assay [6] was “inactive” throughout.

For `CCc1ccc(CCOc2ccc(CC3SC(=O)NC3=O)cc2)nc1` (centres undefined), the compound was called inactive in assay [1], in assay [3], in assay [4] and in assay [7]. For the same compound, the Potency entry in assay [2] and in assay [5] was “inactive” in each case. In assay [8], the max response is -19% (inactive).

For the compound `CCCCCCCCCC`, the compound was classed as inactive in assay [1], in assay [3], in assay [4] and in assay [7]. In addition, the Potency entry in assay [2], in assay [5] and in assay [6] was “inactive” in each case. Further, the max response in assay [8] is 1.13% (inactive) and 22.3% (inactive).

Turning to `COc1ccc(NC(C)=O)cc1N`, the compound was classed as inactive in assay [1], in assay [3], in assay [4] and in assay [7]. The Potency entry in assay [2], in assay [5] and in assay [6] was “inactive” each time. For the same compound, the max response in assay [8] is 6.82% (inactive) and 6.45% (inactive).

For `c1ccc(OCCOc2ccccc2)cc1`, the compound was classed as inactive in assay [1], in assay [3] and in assay [4]. Further, the Potency result in assay [2] and in assay [6] was “inactive” each time.

Take `Cc1cnc(C(=O)NCCc2ccc(S(=O)(=O)NC(=O)NC3CCCCC3)cc2)cn1`: the compound was called inactive in assay [1], in assay [3], in assay [4] and in assay [7]. The Potency result in assay [2], in assay [5] and in assay [6] was “inactive” in each case. For the same compound, in assay [8], the max response was 11.5% (inactive) and 10.1% (inactive).

Consider `Cc1ccc(S(N)(=O)=O)cc1`, for which the result in assay [1], in assay [3], in assay [4] and in assay [7] was inactive. Further, the Potency result in assay [2], in assay [5] and in assay [6] was “inactive” throughout.

Regarding `CC(=O)Nc1cccc(O)c1`, the outcome in assay [1], in assay [3] and in assay [4] was inactive. The Potency result in assay [2], in assay [5] and in assay [6] was “inactive” in each case. Besides, in assay [8], the max response was -14.2% (inactive) and 4.42% (inactive).

Consider `CCCCCOC(C)=O`, for which the compound was called inactive in assay [1], in assay [3] and in assay [4]. In addition, the Potency entry in assay [2], in assay [5] and in assay [6] was “inactive” throughout. Further, in assay [8], the max response was -23.8% (inactive) and 1.43% (inactive).

On to `C=CCOC(=O)c1ccccc1C(=O)OCC=C`, for which the outcome in assay [1], in assay [3], in assay [4] and in assay [7] was inactive. In addition, the Potency entry in assay [2] and in assay [6] was “inactive” throughout.

Consider `CCN(CC)CCCC(C)Nc1ccnc2cc(Cl)ccc12` (centres undefined), for which the activity change, negative = cytotoxicity in assay [1] was 1.52% [at 6.97 µM] (inactive) and -6.42% [at 15.8 µM] (inactive); in assay [6] it was -11.3% [at 6.97 µM] (inactive). In addition, the activity change, negative = cytotoxic in assay [2] is -16.4% [at 6.97 µM] (inactive); in assay [4], -2.02% [at 6.97 µM] (inactive) and -2.98% [at 15.8 µM] (inactive). The cytotoxicity in assay [3] was 0.802% [at 6.97 µM] (inactive) and -1.16% [at 15.8 µM] (inactive). For the same compound, the cytotoxicity increase in assay [5] is -14.6% [at 6.97 µM] (inactive) and 9.06% [at 15.8 µM] (inactive).

For `c1ccc2scnc2c1`, the result in assay [1], in assay [3], in assay [4] and in assay [7] was inactive. In addition, the Potency entry in assay [2], in assay [5] and in assay [6] was “inactive” in each case.

Turning to `CCCCCC/C(C=O)=C\c1ccccc1`, the compound was classed as inactive in assay [1], in assay [3] and in assay [4]. The Potency entry in assay [2] and in assay [6] was “inactive” in each case. Moreover, the Potency in assay [5] was 44.1 µM (active) and inactive. Also, the max response in assay [8] is -10.1% (inactive) and 0.846% (inactive).

On to `CCCCCCCCC/C=C/CC1CC(=O)OC1=O` (centres undefined), for which the compound was called inactive in assay [1], in assay [3], in assay [4] and in assay [7]. The Potency entry in assay [2], in assay [5] and in assay [6] was “inactive” each time. For the same compound, in assay [8], the max response was -19.7% (inactive) and -2.36% (inactive).

As for `CCCCCCOCCO`, the compound was called inactive in assay [1], in assay [3] and in assay [4]. The Potency result in assay [2], in assay [5] and in assay [6] was “inactive” each time. Further, the max response in assay [8] was -2.7% (inactive) and 0.672% (inactive).

For `CCCCCCCCCCCCOCCO`, the compound was called inactive in assay [1], in assay [3], in assay [4] and in assay [7]. In addition, the Potency result in assay [2], in assay [5] and in assay [6] was “inactive” each time. Besides, the max response in assay [8] was -14.2% (inactive) and -3.69% (inactive).

As for `CN(C)CCC(c1ccccc1)c1ccccn1` (centres undefined), the result in assay [1], in assay [3] and in assay [4] was inactive. The Potency entry in assay [2] and in assay [6] was “inactive” throughout.

On to `NNc1nncc2ccccc12`, for which the result in assay [1], in assay [3] and in assay [4] was inactive. The activity change, negative = cytotoxic in assay [2] was 3.93% [at 15.8 µM] (inactive). In addition, the Potency entry in assay [5] was “inactive”. In addition, the activity change, negative = cytotoxicity in assay [6] was -0.186% [at 15.8 µM] (inactive). In addition, the max response in assay [8] is 2.59% (inactive).

Turning to `CCOC(=O)NNc1nncc2ccccc12`, the outcome in assay [1], in assay [3], in assay [4] and in assay [7] was inactive. Further, the Potency entry in assay [2], in assay [5] and in assay [6] was “inactive” each time.

With `C#C[C@]1(O)CC[C@H]2[C@@H]3CCC4=CC(=O)CC[C@@H]4[C@H]3CC[C@@]21C`, the result in assay [1], in assay [3], in assay [4] and in assay [7] was inactive. The Potency entry in assay [2], in assay [5] and in assay [6] was “inactive” in each case. In addition, in assay [8], the max response was -16% (inactive).

As to `Cc1cc(C)c(C)cc1C`, the call in assay [1], in assay [3], in assay [4] and in assay [7] was inactive. Moreover, the Potency result in assay [2], in assay [5] and in assay [6] was “inactive” throughout. Besides, the max response in assay [8] was 0.583% (inactive) and -29% (inactive).

As to `CCCCCCCCCCCCCCO`, the compound was called inactive in assay [1], in assay [3], in assay [4] and in assay [7]. The Potency entry in assay [2], in assay [5] and in assay [6] was “inactive” in each case.

Consider `O=C(O)c1cc(=O)c2c(OCC(O)COc3cccc4oc(C(=O)O)cc(=O)c34)cccc2o1`, for which the call in assay [1], in assay [3] and in assay [4] was inactive. Further, the Potency result in assay [2], in assay [5] and in assay [6] was “inactive” throughout. Besides, the max response in assay [8] is 0.302% (inactive) and 1.24% (inactive).

As to `O=C(O)CCCCCCCCCCC(=O)O`, the result in assay [1], in assay [3] and in assay [4] was inactive. In addition, the Potency result in assay [2], in assay [5] and in assay [6] was “inactive” throughout. Also, the max response in assay [8] is -3.15% (inactive) and -61.6% (inactive).
